# Results reported in PubChem BioAssay (EPA / NIEHS).
# Inconclusive results are not listed. Activity calls are given as the source filed them. Rule for the calls: active = hit-call score of the fitted dose curve at least 0.9, where 1 is the maximum; inconclusive = response in the unintended direction; inactive = score below 0.9.
# Assay: ATG_XTT_Cytotoxicity: Cytotoxicity Assessment in the Attagene TRANS-FACTORIAL HepG2 Assay (AID 2283584)
# Outline: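 XTT readout of cell number in transfected HepG2 cells, 24 h post-dosing; DMSO serves as negative control and baseline, with activity taken as loss of viability signal.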
row,SMILES,outcome
1,CCc1ccc(C)nc1,inactive
2,c1ccc(C[P+](c2ccccc2)(c2ccccc2)c2ccccc2)cc1,inactive
3,CC(C)(C)c1cc(CCC(=O)NCCCCCCNC(=O)CCc2cc(C(C)(C)C)c(O)c(C(C)(C)C)c2)cc(C(C)(C)C)c1O,inactive
